Measurements from PubChem BioAssay (NCI).
About 79,000 compounds went through this panel and 15% of them were active in at least one assay; those are over-represented in the sample as a whole. Unmarked numbers belong to inactive results. The source made the active and inactive calls. Rule as the data show it: active = growth inhibition above about 70%; inactive = the rest.

Test: NCI Yeast Anticancer Drug Screen. Data for the mec2-1 strain (AID 157)
Conditions: S. cerevisiae mec2-1 strain, hits give high values
Method: Growth inhibition of yeast strains with defined genetic alterations is measured as a screen for potential anti-cancer activity. Selected strains with alterations in DNA damage repair or cell cycle control were exposed to compounds and growth inhibition was measured relative to vehicle treated controls. The strain used in this assay is mec2-1

[1] = at 5.0 µM (retest, dose inferred, filed as 0.5)
[2] = at 50.0 µM (retest, dose inferred, filed as 5.0)

| Structure (SMILES) | growth inhibition [1] | growth inhibition [2] | growth inhibition (at 50.0 µM) |
| --- | --- | --- | --- |
| CCCCCCCCCCCCCCNCCC(=O)O | 23% | 100% (active) | 99.5% (active) |
| COC(=O)C(=Cc1c[nH]c2ccccc12)C(=O)OC | 4% | 2% | 30.3% |
| O=c1cc(-c2cccc(OCc3ccccc3)c2)[nH]c2cc3c(cc12)OCO3 | 16% | 12% | -21.4% |
| CC(C)c1ccc(C2C3=C(N=C4SCC(=O)N42)C(=O)c2ccccc23)cc1 (configuration not stated) | -20% | 3% | 68.2% |
| CC[C@@H](C(=O)[C@@H](C)[C@@H](O)[C@H](C)CCc1ccc(C)c(O)c1C(=O)O)[C@H]1O[C@](CC)([C@H]2CC[C@](O)(CC)[C@H](C)O2)C[C@@H]1C | 48% | 98% (active) | 92% (active) |
| O=C(c1ccccc1)c1cn(/N=C\c2ccccc2)c(=O)nc1-c1ccccc1 | -13% | 96% (active) | 80.2% (active) |
| CC(=O)N(O)c1ccc2c(c1)Cc1cc(F)ccc1-2 | 34% | 29% | 94% (active) |
| CCOC(=O)C1=C(C)NC2=C(C(=O)N(c3ccccc3)C2c2ccccc2)C1c1ccccc1 (configuration not stated) | 9% | 9% | 56.4% |
| O=C(CCl)Oc1ccc(Sc2ccc(OC(=O)CCl)cc2)cc1 | 12% | 98% (active) | 98.3% (active) |
| CCC[CH2][Sn]([Cl])([CH2]CCC)[S]/C(C#N)=N/N=C/c1ccc(N(C)C)cc1 | 97% (active) | 98% (active) | 98.8% (active) |
| CCCCCN(CCCCC)CC(C)(C)C(O)c1ccc(OC)c2ccccc12 (configuration not stated) | -4% | 18% | 47.6% |
| O=C(O)c1cc(Br)ccc1OCc1ccc(Cl)cc1 | -1% | 19% | 51.2% |
| COc1ccc(C(=O)C(CN2CCOCC2)CN2CCOCC2)cc1 | 20% | -6% | 97.2% (active) |
| CCCCCCc1cc(C(=O)N/N=C\c2cccc([N+](=O)[O-])c2)c2ccccc2n1 | -1% | -2% | -9.2% |
